# Most compounds without a hit are left out; they make up all but 3.9% or so of the library.
# aSyn 5UTR inh: MLPCN primary screen, SNCA 5' untranslated region; AID 1813; 300,000 compounds, 0.82% hits; alpha-synuclein 5'UTR reporter, inhibitor activity; inhibition, % (tested at 7.5 µM); in the data active means inhibition above about 60%;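 further: H4 neuroglioblastoma cells stably carrying SNCA 5'UTR luciferase fusion; 0% = DMSO wells and 100% = positive control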
# TWEAK-Fn14 inh: inhibitors of TWEAK-Fn14 interaction signaling; TWEAK-stimulated Fn14 reporter cells, luciferase luminescence, 8 h; inhibition, % at 10 µM; 360,000 compounds, 2% hits; in the data active means inhibition above about 50%
# HIF-2a inh: HIF-2a inhibition; inhibition, % at 18.8 µM; 360,000 compounds, 0.72% hits; 786-0 RCC cells HIF-2a reporter, luciferase luminescence, overnight; AID 624352;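 active means inhibition of the luminescence signal of 40% or more relative to plate controls, in a single-dose primary screen at 18.75 µM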
# HSP90 refold inh: blocks HSP90-mediated luciferase refolding in reticulocyte lysate | Rabbit reticulocyte lysate, luciferase refolding luminescence, 3 h | inhibition, % at 5.6 µM | 290,000 compounds, 0.91% hits | AID 1789;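 active means inhibition above the screen-wide mean plus 3 SD, computed separately per campaign, cut at about 16% in these data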;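 further: 0% = DMSO wells and 100% = 60 µM geldanamycin wells; inhibitors lower the luminescence because luciferase stays unfolded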
# C8 TRAIL sens: caspase-8 TRAIL sensitization | AID 624354 | NB7+C8 cells + TRAIL, ATPlite viability luminescence | 360,000 compounds, 1% hits | inhibition (viability loss, TRAIL sensitization), % at 10 µM;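 active means compounds causing at least 50% loss of cell viability in the single-dose screen, relative to plate controls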
# TROY signal inh: inhibitors of TROY-dependent NF-kB signaling; Q293 LMP1-TROYcd NF-kB luciferase reporter, 4 h; inhibition, % at 10 µM; 360,000 compounds, 0.98% hits; AID 1347056;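 active means compounds whose plate-normalised and pattern-corrected inhibition of the luciferase reporter signal at the single screening dose is 50% or more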
# An asterisk follows results filed as active; ? = inconclusive; . = no result shown; ! = a repeat was not active.
SMILES,aSyn 5UTR inh,TWEAK-Fn14 inh,HIF-2a inh,HSP90 refold inh,C8 TRAIL sens,TROY signal inh
O=C(c1ccc(S(=O)(=O)N2CCCCC2)cc1)N1CCN(CCN2C(=O)c3cccc4cccc(c34)C2=O)CC1,-7.3,54.2*,-13.8,0.5,33.1,50.6*
COc1ccc(OCC(=O)N/N=C/C=C/c2ccccc2)cc1,-6.6,-26.5,-43.2,0.7,54.5*,-27.2
CC(C)Cc1nc2oc3c(NCC4CCCO4)ncnc3c2c2c1CCC2 (configuration not stated),25.0,54.1*,15.8,0.9,23.1,-1.8
Nc1[nH]c(C(=O)c2ccccc2)c(-c2cccnc2)c1C(=O)NCCc1ccc(Cl)cc1Cl,.,4.2,-47.0,.,-14.7,-13.0
O=C(O)CSc1cc(NS(=O)(=O)c2cccc([N+](=O)[O-])c2)c2ccccc2c1O,-3.2,90.7*,14.8,9.5,40.6,61.5*
C[C@@H](c1ccccc1)N1C[C@H](COCc2ccccc2)Oc2cc(N3CCC[C@@H]3CO)ccc2S1(=O)=O,.,9.4,7.6,.,4.9,9.7
COc1cccc2cc(C(=O)Nc3cccc(C)n3)c(=O)oc12,-166.6,56.8*,-218.0,.,9.8,49.5
COc1ccc(O)c(/C=N/NC(=S)Nc2cccc(S(=O)(=O)N(C)C)c2)c1,74.1*,14.6,-73.4,-2.2,44.2,29.4
COc1ccc(OC2C(=O)N(Cc3ccc4c(c3)OCO4)C2c2cccs2)cc1 (configuration not stated),33.0,61.0*,8.2,0.3,0.7,36.8
CCN(CC)S(=O)(=O)c1ccc(C(=O)Nc2ccc(Cc3ccncc3)cc2)cc1,-20.0,58.1*,30.6,-3.3,31.7,38.2
O=C1C(=O)c2ccccc2C(O)=C1CCCCl,-37.0,5.1,0.9,8.9,68.2*,-4.3
Cc1sc2ncnc(N3CCC(C(=O)Nc4nc(-c5cccs5)cs4)CC3)c2c1C,-15.6,67.1*,-5.3,.,31.2,25.2
CCOc1ccc(-c2c(C#N)c(N)nc3c2c(=O)n(C)c(=O)n3C)cc1OC,-4.9,-2.3,17.2,0.7,85.6*,3.2
C[C@@H]1CN([C@H](C)CO)C(=O)CCCn2nncc2CO[C@@H]1CN(C)S(=O)(=O)c1ccc(-n2cccn2)cc1,.,-33.8,4.0,.,-14.1,5.4
CCc1nc2ccc(C(=O)NCCCn3ccnc3)cn2c1N(C)Cc1ccc(Cl)cc1,.,-6.1,17.4,.,15.9,-9.5
CC(=O)c1ccc(-c2cnc3c(NC=O)cc(-c4ccc(C(=O)N5CCOCC5)cc4)cn23)cc1,.,3.9,35.6,.,-1.1,12.8
COC(=O)c1sccc1NC(=O)CSc1ccccc1NS(=O)(=O)c1ccc(Br)cc1,2.3,53.5*,22.4,-0.2,5.6,52.2*
CC1(C)Cc2nc3oc4c(=O)n(CC(=O)Nc5ccccc5)cnc4c3cc2CO1,-21.7,-2.9,-41.6,4.1,-12.8,-18.8
CCCCCCCn1ccc(=N)cc1,?,37.5,-5.6,1.0,34.6,46.2
CC(C)[C@@H](CO)NC(=O)c1ccc2c3n(nc2c1)-c1ccccc1CO3,-47.0,43.8,-119.6,.,71.1*,46.2
COc1ccccc1N1C(=O)c2cccnc2C1=O,-0.1,4.4,18.4,-2.1,-21.7,0.1
O=C(NC(=S)Nc1ccc2c(c1)OCCO2)c1ccccc1F,-154.5,-19.3,-303.4,-1.4,22.7,-33.6
O=C(NC(=S)Nc1ccc(N2CCCCC2)cc1)c1ccc2c(c1)OCCO2,-124.8,54.9*,-41.9,10.9,27.4,77.5*
CCOC1=C2CN(S(=O)(=O)c3ccc(C)cc3)C(c3ccccc3)CC2N(S(=O)(=O)c2ccc(C)cc2)C(c2ccc(Br)cc2)C1 (configuration not stated),.,.,1.7,.,9.8,.
O=C(O)c1cc(/C=N\O)ccc1OCc1ccccc1,14.8,-1.3,-20.9,-2.1,-17.4,-22.0
SMILES,aSyn 5UTR inh,TWEAK-Fn14 inh,HIF-2a inh,HSP90 refold inh,C8 TRAIL sens,TROY signal inh
Cc1ccc2oc(C(Cl)(Cl)Cl)cc(=O)c2c1,-34.6,63.6*,33.1,-0.1,8.1,11.5
CC(C)Sc1cc(Cl)nc(NC(=O)Nc2ccccc2)n1,-23.2,-17.3,-67.2,1.6,90.5*,-36.6
COc1ccccc1NC(=O)N1CCC(C(=O)c2ccc(F)cc2)CC1,.,8.9,-8.1,-1.8,-9.9,-4.0
CCc1nc2c(OCC(=O)c3ccc(Cl)cc3Cl)cccn2c1N(C)C(=O)c1cccs1,.,-0.6,-2.4,.,-10.0,-1.4
O=C1Nc2ccccc2C1=Nc1ccc2[nH]c3ccccc3c2c1,.,28.1,1.9,.,13.2,-9.9
CC1=NOC(=O)/C1=C\c1ccc(-c2cc(Cl)ccc2Cl)o1,-2.5,101.2*,-1.7,0.8,41.5,1.6
Nc1nnc(SCc2ccc(Cl)cc2)s1,-22.3,68.1*,-85.2,-1.1,-11.4,.
O=C(Nc1ccc2cn[nH]c2c1)c1c(Cl)cccc1Cl,-26.3,6.7,7.3,4.3,12.8,-7.6
O=C1C(c2ccncc2)=C(O)c2ccccc21,23.6,25.8,-80.6,16.4*,53.9*,-38.7
CSC(=S)NN=C(C)c1cccc(C)n1,.,91.0*,-14.7,.,15.3,16.4
COC(=O)c1ccc(NCc2cc(O)ccc2O)cc1O,.,82.7*,3.9,.,42.2,-8.5
C/C(N)=C(/C#N)C(=O)CSc1nnc(-c2ccc3c(c2)OCO3)o1,?,83.0*,-102.8,3.8,4.6,44.8
CCCS(=O)(=O)NC(=O)C1(C)CCCN(C(=O)c2c(-c3ccccc3)noc2C)C1 (configuration not stated),.,7.6,5.9,.,-11.7,-3.6
C=CCc1cccc(C=Nc2c[nH]c(=O)[nH]c2=O)c1O,23.0,3.0,5.5,-6.5,2.2,-3.3
O=C(c1ccccc1)c1ccc2nc(-c3ccc(NC(=O)c4ccccc4Br)cc3)[nH]c2c1,75.1*,-7.4,-5.2,-2.5,-18.7,5.5
Cc1ccc(C(=O)c2ccccc2C(=O)OCC(=O)Nc2cccc([N+](=O)[O-])c2)cc1,-12.7,28.9,-13.6,-4.3,7.3,16.5
CCOC(=O)/C(=C\c1ccc(OC(F)F)cc1)C1=Nn2c(nnc2-c2ccc(Cl)cc2)SC1,46.7,104.7*,96.7*,-1.5,93.7*,89.5*
Cc1ccc(NC(=O)COC(=O)Cn2cnc3ccccc32)c(C)c1,.,-14.0,0.4,.,-1.5,-16.5
COc1cc(C(=O)O/N=C(\N)Cc2ccc([N+](=O)[O-])cc2)cc(OC)c1OC,81.1*,-37.5,16.3,2.1,14.5,-11.9
Clc1ccc(-c2csc3ncnc(N4CCc5ccccc5C4)c23)cc1,9.5,78.4*,36.3,-0.2,5.5,55.3*
CN1/C(=C\C(=O)Nc2ccc(Br)cc2)C(C)(C)c2ccccc21,14.3,-38.2,-15.2,-3.0,-3.2,13.2

# Assay outcomes deposited in PubChem by several laboratories.
